Data taken from PubChem BioAssay AID686978 (National Center for Advancing Translational Sciences (NCATS), 2013).
The campaign covered roughly 420,000 compounds. About 64,000 (15%) were called active. About 27% were inconclusive and are not listed. A selection follows. A number with no mark means an inactive call. Calls follow the shape of the dose curve; as a rule, active = well fitted inhibition curve with a large enough effect; inconclusive = small, poorly fitted or top-dose-only effect; inactive = flat fitted curve, though single readings scatter.

Experiment: qHTS for Inhibitors of human tyrosyl-DNA phosphodiesterase 1 (TDP1): qHTS in cells in absence of CPT; also: nearly all actives have a fitted effect of over 55% in size
Conditions: DT40 Tdp1-/- hTDP1 cells, no CPT, ATP luminescence, 48 h; activity change, negative = growth inhibition: at 46.2 µM (top of the series)
Outline: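 Cells were dispensed at 400 per well, compounds added by pin tool, plates incubated ≥48 hr at 37 °C, then CellTiter-Glo added for 30 min at room temperature before luminescence reading. Line: DT40 Tdp1-/- complemented with hTDP1; camptothecin omitted.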
% is scaled to controls: 0 for no effect and ±100 for the full control effect; potency is read from the fitted curve at half-maximal effect.

| SMILES | activity change, negative = growth inhibition [%] | Potency |
| --- | --- | --- |
| Cc1nc2ccccn2c(=O)c1NC(=O)c1ccc(Br)o1 | -7.88 | – |
| Cc1ccc(F)c(NC(=O)CCOc2ccccc2C)c1 | -6.79 | – |
| CCOc1cc(/C=C2\C(=N)N3N=C(C)SC3=NC2=O)ccc1OCCOc1ccccc1 | -6.53 | – |
| CC(=O)c1ccc(NC(=O)C(C)OC(=O)c2ccc(NS(=O)(=O)c3ccc4[nH]c(=O)[nH]c4c3)cc2)cc1 (stereo unspecified) | 8.98 | – |
| Cc1cc(C)cc(OCC(=O)NNC(=O)CCN2C(=O)c3ccccc3C2=O)c1 | -13.1 | – |
| CN(C)N(C)C(=O)C(O)(c1ccccc1)c1ccccc1 | -0.464 | – |
| O=C(CSc1ccc(-c2cccs2)nn1)Nc1ccccc1F | -28.9 | – |
| CC(=O)OCC(C)n1c(=O)c2ccccc2n1C(C)=O (stereo unspecified) | -18.2 | – |
| COc1ccc2oc(N)nc2c1 | -16.7 | – |
| CC(C)N(C(=O)Cn1c(SCC(=O)N2CCN(c3ccccc3)CC2)nc2ccccc21)C(C)C | -8.4 | – |
| CN(c1ccccc1)S(=O)(=O)c1ccc(Cl)c(C(=O)NCCc2c[nH]c3ccccc23)c1 | – | 8.2 µM (active) |
| CCOc1ccc(/C=N\NC(=O)c2c(C)nc3cc(C)ccn23)cc1 | -19 | – |
| Cc1ccc2[nH]c(=O)c(COC(=O)c3ccccn3)cc2c1 | -0.351 | – |
| CC(C)(C)OC(=O)N(Cc1ccccc1)Cc1ccc(OCc2cccc(NC(=O)c3ccccc3)c2)cc1 | – | 18.4 µM (active) |
| CCOC(=O)C1=C(CN2CCCCCC2)NC(=O)NC1c1cccc([N+](=O)[O-])c1 (stereo unspecified) | – | 20.6 µM (active) |
| O=C(CCc1ccc(O)cc1)NN=Cc1cc(Br)ccc1O | – | 5.8 µM (active) |

| SMILES | activity change, negative = growth inhibition [%] | Potency |
| --- | --- | --- |
| COc1ccc(C(=O)N2CCCCC2c2cc(C(=O)Nc3ccc(F)c(Cl)c3)no2)cc1 (stereo unspecified) | – | 23.1 µM (active) |
| COc1ccc(-c2[nH]c3c(c2-c2c(-n4cccc4)n(C)c(=O)n(C)c2=O)c(=O)n(C)c(=O)n3C)cc1 | -7.33 | – |
| CC1CN(C(=O)CCC(=O)NCc2cccnc2)c2ccccc2O1 (stereo unspecified) | -9.83 | – |
| Cn1sc(NC(=O)c2ccccc2)nc1=O | -26.2 | – |
| COC(=O)c1ccc(CNC(=O)C2CCC(=O)N(Cc3ccccn3)C2)cc1 (stereo unspecified) | 6.62 | – |
| COc1cc(C(c2c(NC(=O)c3ccco3)sc(C)c2C)N2CCOCC2)cc(OC)c1OC (stereo unspecified) | – | 29.1 µM (active) |
| O=P(O)(O)OC[C@H](O)CO | -1.46 | – |
| COc1ccccc1NC(=S)NC(=O)C(C)C | -4.21 | – |
| COc1ccc(N2C(=O)C3CCCN3C2c2cc(OC)c(OC)cc2OC)cc1 (stereo unspecified) | -20.9 | – |
| COc1ccc(N2CCN(C(=O)c3ccc(N4CCCCS4(=O)=O)cc3)CC2)cc1 | -14.6 | – |
| CCOC(=O)c1cnn(Cc2ccccc2Cl)c1N | -12.2 | – |
| O=C(NC1CCCCC1)c1ccc(CNc2c(N3CCOCC3)c(=O)c2=O)cc1 | -6.18 | – |
| COCCOC1CCN(C(=O)c2ccc(OC)c(OC3CCN(C(C)C)CC3)c2)CC1 | 8.08 | – |
| Cc1ccc(S(=O)(=O)c2cc3c(=O)n4cccc(C)c4nc3n(CCc3ccccc3)c2=N)cc1C | -1.1 | – |
| NC(=O)c1cc(S(=O)(=O)NCCCc2ccco2)cs1 | – | 8.2 µM (active) |
